# Source: PubChem BioAssay (NCATS)
# Results filed as inconclusive are left out. Unmarked numbers belong to inactive results. The source made the active and inactive calls. The call rests on the fitted dose curve; in most records, active means well fitted inhibition curve with a large enough effect; inconclusive means small, poorly fitted or top-dose-only effect; inactive means flat fitted curve, though single readings scatter.
# Experiments:
# Assay in all cases: Cytotoxic Profiling of Annotated Libraries Using Quantitative High-Throughput Screening (AID 1296008); further: nearly all actives have a fitted effect of over 60% in size
# Details in all cases: Five cell lines viability, CellTiter-Glo ATP luminescence, 48-72 h; max response: hits give low values
# CRL-7250 = normal cell line; tested on: CRL-7250
# Method in brief: (§1)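 Cells exposed to compounds for 48 or 72 hr at 37 degrees Celsius. Viability read as ATP-coupled luminescence with CellTiter-Glo after 10 min at room temperature.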
# HEK293 = tested on: HEK293
# Method in brief: as §1
# HaCat = tested on: HaCat
# Method in brief: as §1
# KB-3-1 = tested on: KB-3-1
# Method in brief: as §1
# NIH3T3 = tested on: NIH3T3
# Method in brief: as §1
# On the % scale 0 is the no-effect control and ±100 the full control effect; potency means the concentration at half of the fitted maximal effect.
smiles,measurement,setting,value
CC1(C)CC[C@]2(C(=O)O)CC[C@]3(C)C(=CCC4[C@@]5(C)CC[C@H](O[C@@H]6O[C@H](C(=O)O)[C@@H](O[C@@H]7OC[C@@H](O)[C@H](O)[C@H]7O)[C@H](O)[C@H]6O)C(C)(C)C5CC[C@]43C)C2C1O (stereo not given in full),max response,CRL-7250,4.1%
same,max response,HEK293,2.41%
same,max response,HaCat,-24%
same,outcome,KB-3-1,inactive
same,max response,NIH3T3,-13.7%
O=C(CCc1ccccc1)N1CCC(O)(Cn2cnc3cc(Cl)ccc3c2=O)CC1,max response,CRL-7250,-1.98%
same,max response,HEK293,-25.5%
same,max response,HaCat,-6.79%
same,max response,KB-3-1,-17%
same,max response,NIH3T3,-4.94%
CN[C@H](CC(C)C)C(=O)N[C@H]1C(=O)N[C@@H](CC(N)=O)C(=O)N[C@H]2C(=O)N[C@H]3C(=O)N[C@H](C(=O)N[C@H](C(=O)O)c4cc(O)cc(O)c4-c4cc3ccc4O)[C@H](O[C@H]3C[C@](C)(N)[C@@H](O)[C@H](C)O3)c3ccc(c(Cl)c3)Oc3cc2cc(c3O[C@@H]2O[C@H](CO)[C@@H](O)[C@H](O)[C@H]2O[C@H]2C[C@](C)(NCc3ccc(-c4ccc(Cl)cc4)cc3)[C@@H](O)[C@H](C)O2)Oc2ccc(cc2Cl)[C@H]1O,max response,CRL-7250,0.406%
same,max response,HEK293,-5.83%
same,max response,HaCat,-0.936%
same,outcome,KB-3-1,inactive
same,max response,NIH3T3,1.69%
N[C@H]1Cc2ccccc2N(O)C1=O,max response,CRL-7250,-6.2%
same,Potency,HEK293,25900 nM (active)
same,max response,HaCat,-0.256%
same,max response,KB-3-1,-13.7%
same,max response,NIH3T3,-9.2%
C=C1CC[C@@H]2[C@](C)(CO[C@@H]3O[C@H](CO)[C@@H](O)[C@H](O)[C@H]3O)[C@H](O)CC[C@@]2(C)[C@@H]1C/C=C1/C(=O)OC[C@H]1O,max response,CRL-7250,4.42%
same,max response,HEK293,-4.02%
same,max response,HaCat,3.39%
same,outcome,KB-3-1,inactive
same,max response,NIH3T3,2.12%
C[C@H](C/C=C/C(C)(C)O)[C@H]1CC[C@@]2(C)[C@@H]3[C@@H](O[C@@H]4O[C@H](CO)[C@@H](O)[C@H](O)[C@H]4O)C=C4C(CC[C@H](O)C4(C)C)[C@]3(C=O)CC[C@]12C (stereo not given in full),max response,CRL-7250,-2.26%
same,max response,HEK293,-5.89%
same,max response,HaCat,-5.49%
same,max response,KB-3-1,8.11%
same,max response,NIH3T3,3.81%
COC(=O)C1=CO[C@@H](O)C2C(CO)=CCC12 (stereo not given in full),max response,CRL-7250,-9.24%
same,max response,HEK293,4.75%
same,max response,HaCat,-12%
same,max response,KB-3-1,-1.48%
same,max response,NIH3T3,-2.89%
C=C(CO[C@@H]1O[C@H](CO[C@@H]2OC[C@](O)(CO)[C@H]2O)[C@@H](O)[C@H](O)[C@H]1O)C1Cc2cc(C(C)=O)ccc2O1 (stereo not given in full),max response,CRL-7250,-1.55%
same,max response,HEK293,-4.65%
same,max response,HaCat,-0.415%
same,max response,KB-3-1,7.61%
same,max response,NIH3T3,3.36%
COC(=O)c1ccccc1O[C@@H]1O[C@H](CO)[C@@H](O)[C@H](O)[C@H]1O[C@@H]1O[C@@H](C)[C@H](O)[C@@H](O)[C@H]1O,outcome,CRL-7250,inactive
same,max response,HEK293,3.36%
same,max response,HaCat,-1.51%
same,max response,KB-3-1,3.4%
same,max response,NIH3T3,0.854%
CC1CC[C@]2(C(=O)O)CC[C@]3(C(=O)O)C(=CCC4[C@@]5(C)CC[C@H](O[C@@H]6O[C@H](CO)[C@@H](O)[C@H](O)[C@H]6O)C(C)(C)C5CC[C@]43C)C2C1C (stereo not given in full),max response,CRL-7250,-9.19%
same,max response,HEK293,-4.94%
same,max response,HaCat,4.65%
same,max response,KB-3-1,6.73%
same,max response,NIH3T3,2.56%
CC(=O)O[C@@H]1[C@@H](O)[C@H](C)O[C@@H](O[C@H]2[C@@H]3C=CO[C@@H](O[C@@H]4O[C@H](CO)[C@@H](O)[C@H](O)[C@H]4O)[C@@H]3[C@@]3(CO)O[C@@H]23)[C@@H]1OC(=O)/C=C/c1ccccc1,max response,CRL-7250,-1.26%
same,max response,HEK293,2%
same,max response,HaCat,-6.78%
same,max response,KB-3-1,-1.35%
same,max response,NIH3T3,-1.99%
CC(=O)OC[C@]12[C@H](OC(C)=O)C(=O)[C@@H]3[C@@H](OC(C)=O)[C@@]14O[C@@]3(C)COC(=O)c1cccnc1[C@@H](C)[C@H](C)C(=O)O[C@@H]([C@H](O)[C@@H]2OC(C)=O)[C@]4(C)O,max response,CRL-7250,0.341%
same,max response,HEK293,-0.596%
same,max response,HaCat,-0.606%
same,max response,KB-3-1,-8.82%
same,max response,NIH3T3,-21%
O=C(/C=C/c1ccc(O)cc1)N[C@@H](Cc1ccc(O)cc1)C(=O)O,max response,CRL-7250,-6.91%
same,max response,HEK293,-7.32%
same,max response,HaCat,1.92%
same,max response,KB-3-1,-2.01%
same,max response,NIH3T3,1.16%
CC(C)CC1NC(=O)C2CC3(O)c4ccccc4NC3N2C1=O (stereo not given),max response,CRL-7250,-2.34%
same,max response,HEK293,2.06%
same,max response,HaCat,-17.2%
same,max response,KB-3-1,7.2%
same,max response,NIH3T3,-1.31%
CC(C)(C)OC(=O)N1CCC(OCc2nc(-c3ccncc3)no2)CC1,max response,CRL-7250,-15.9%
same,max response,HEK293,0.811%
same,max response,HaCat,4.75%
same,max response,KB-3-1,-6.38%
same,max response,NIH3T3,-1.32%
COC(=O)C1=C2Nc3ccccc3C23CCN2CCCC(C(C)O)(C1)C23 (stereo not given),outcome,CRL-7250,inactive
same,max response,HEK293,-3.43%
same,max response,HaCat,-21.7%
same,max response,KB-3-1,6.23%
same,max response,NIH3T3,1.02%
COc1cc(C(=O)NC2CCN(C)CC2)ccc1Nc1ncc2c(n1)N(C1CCCC1)CC(F)(F)C(=O)N2C,Potency,CRL-7250,2310 nM (active)
same,Potency,HEK293,14.6 nM (active)
same,Potency,HaCat,116 nM (active)
same,Potency,KB-3-1,5.8 nM (active)
same,Potency,NIH3T3,2060 nM (active)
